In PubChem BioAssay AID693 (University of Pittsburgh Molecular Library Screening Center, 2007) one finds inhibition data, which are given here for 62 compounds.

The whole screen tested about 97,000 compounds, of which about 130 (0.13%) were called active. Rule as the data show it: active = inhibition above about 34% (passing the limit was not always enough); inactive = the rest. The sample as a whole holds a higher share of actives than the screen did.

The target in this experiment is Serine/threonine-protein kinase PLK1 (Homo sapiens) (UniProt P53350). As to the kind of experiment: Plk1 polo box domain binding inhibitors, primary screen, biochemical, fluorescence polarization (AID 693). The settings on record: Plk1 PBD phosphopeptide binding, hits give high values,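 tested at about 20 µM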. Background: Polarisation of emitted light reports the rotation of a fluorescent probe.
Serine/threonine-protein kinase PLK1 (Homo sapiens), sequence (P53350 whole entry, looked up, the tested form may be a part): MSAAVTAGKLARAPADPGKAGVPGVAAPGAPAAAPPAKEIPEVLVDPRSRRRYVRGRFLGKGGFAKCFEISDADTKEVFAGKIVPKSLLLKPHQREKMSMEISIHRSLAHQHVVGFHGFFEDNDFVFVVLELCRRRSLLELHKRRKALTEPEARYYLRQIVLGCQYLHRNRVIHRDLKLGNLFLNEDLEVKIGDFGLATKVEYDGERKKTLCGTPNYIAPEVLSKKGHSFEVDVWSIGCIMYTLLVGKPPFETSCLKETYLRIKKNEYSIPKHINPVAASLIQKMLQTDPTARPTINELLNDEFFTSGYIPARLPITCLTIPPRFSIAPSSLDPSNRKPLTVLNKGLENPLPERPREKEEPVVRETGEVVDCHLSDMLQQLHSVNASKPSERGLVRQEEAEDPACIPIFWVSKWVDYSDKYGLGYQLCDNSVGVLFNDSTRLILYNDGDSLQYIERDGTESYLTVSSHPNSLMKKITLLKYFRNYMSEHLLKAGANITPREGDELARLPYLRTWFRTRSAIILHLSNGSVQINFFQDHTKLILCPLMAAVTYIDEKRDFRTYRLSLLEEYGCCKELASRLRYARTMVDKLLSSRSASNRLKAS
In the case of `COc1ccc(-c2nnc(SCC(=O)c3ccc4c(c3)OCCO4)o2)cc1`, the inhibition was -3.12% (inactive).

Take `O=c1c2c(nc3nc[nH]n13)CCC2`: the inhibition is 7.34% (inactive). On to `O=C(NC1CCCC1)C(c1ccccn1)N(C(=O)c1csnn1)C1CCCC1` (configuration not stated), for which the inhibition was -11.5% (inactive). As for `CC(=NCc1ccco1)c1c(C(F)(F)F)[nH]n(-c2nc3ccccc3s2)c1=O`, the figure is 9.65% (inactive). As for `Cc1nc2cc(NC(=O)NCc3ccccc3)ccc2o1`, the figure is -8.52% (inactive); as for `COc1cc(C(=O)N2CCN(C/C=C/c3ccccc3)CC2)cc(OC)c1C`, -11.1% (inactive); as for `Cc1csc2ncc(C(=O)N(Cc3ccccc3)c3ccccn3)c(=O)n12`, -14.3% (inactive). With `O=C(Nc1cc2c3c(c1)C1CCCC1CN3CC1CCCC21)c1ccc([N+](=O)[O-])cc1` (configuration not stated), the inhibition was -24.1% (inactive). The result for `CC(C)(C)NS(=O)(=O)c1ccc(NC(=O)NC2CCCCC2)cc1` reads -21.3% (inactive); that for `CC1CCN(C(=O)c2cc3nc(C4CC4)cc(C(F)(F)F)n3n2)CC1`, -4.74% (inactive); that for `N#C/C(=C(\O)CCl)c1nnc2n1CCCCC2`, -0.62% (inactive). As for `CC1(C)CC(CC(=O)O)C(=O)O1` (configuration not stated), the figure is -18.7% (inactive); as for `COc1ccc(C)cc1NC(=O)CCC(=O)Nc1nnc(C(F)(F)F)s1`, 19% (inactive). For the compound `O=C(Cc1ccc(S(=O)(=O)N2CCCC2)s1)NC1CCCCCC1`, the inhibition is -9.65% (inactive). The result for `CC(=O)NS(=O)(=O)c1ccc(NC(=O)/C=C/c2ccccc2Cl)cc1` reads 18.9% (inactive); that for `COc1ccc(CCN(C(=O)COc2ccccc2)c2nc(-c3ccccc3)cs2)cc1OC`, -9.73% (inactive); that for `O=C(NCCOc1ccccc1)c1ccccc1`, -20.9% (inactive).

Take `COc1cc(C(=O)OC(C)C(=O)NCC2CCCCC2)cc(NC(=O)c2ccco2)c1OC` (configuration not stated): the inhibition is 2.04% (inactive). As for `CCC(=O)NC(Nc1nc2ccc(C)cc2s1)(C(=O)OC)C(F)(F)F` (configuration not stated), the figure is -11.3% (inactive); as for `C/C(=N\NC(=O)c1ccccc1C)c1ccc(N2CCOCC2)cc1`, -3.42% (inactive); as for `Cc1nc2c(-c3ccc(F)cc3)c(C)nn2c(C)c1CCC(=O)NCc1ccco1`, 2.38% (inactive). As to `Clc1ccc(-c2cc(COc3ccccc3)no2)cc1Cl`, the inhibition was -15.4% (inactive). The result for `CCCc1ccc(OCc2ccc(C(=O)N/N=C/c3cccc([N+](=O)[O-])c3)o2)c(OC)c1` reads -2.94% (inactive); that for `CC(C)(C)NC(=O)Cn1cnc([N+](=O)[O-])n1`, -13.3% (inactive); that for `COc1ccc(NS(=O)(=O)c2ccc(NC(=S)NC(=O)CC(C)C)cc2)cc1`, 3.41% (inactive). As for `O=C1CC(C(F)(F)C(F)(F)C(F)(F)C(F)(F)F)=Nc2ccccc2N1`, the figure is 5.5% (inactive); as for `COc1ccc(C2=NOC3(CC(=O)N(c4ccc(C)cc4)C3=O)C2)cc1` (configuration not stated), 13.3% (inactive); as for `Cc1ccc(C2NC(=S)NC3=C2N2CCC3CC2)cc1` (configuration not stated), 3.93% (inactive). As to `COC(=O)c1ccc(OCC(=O)NC(C)(C)C)cc1`, the inhibition is 5.58% (inactive).

For the compound `O=C(COc1ccc(Cl)cc1)NCCC1=CCCCC1`, the inhibition is 14.2% (inactive). As for `CCOC(=O)C1(S(=O)(=O)c2ccc(Cl)cc2)CCN(Cc2ccccc2)CC1`, the figure is -3.07% (inactive); as for `O=C(Nc1ccccc1)OCc1cn(-c2ccc(Cl)cc2)nn1`, 6.75% (inactive). Take `O=C1CCN(C(=O)Nc2ccccc2)N1`: the inhibition was 11.2% (inactive). The result for `CC1(C)CC(=O)C=C(NCc2ccncc2)C1` reads 41.4% (active); that for `COCCCn1c(SCc2cccc(OC)c2)nc2cc(OC)c(OC)cc2c1=N`, -12.2% (inactive). As for `CC1(C)Cc2cccc(OCC(N)=O)c2O1`, the figure is 0.26% (inactive). The result for `COc1ccc(-c2nn(-c3ccccc3)cc2C(=O)Nc2nccs2)cc1OC` reads 3.37% (inactive); that for `CC(=O)c1sc(NC(=O)c2cccc3ccccc23)nc1C`, -23.4% (inactive).

Turning to `COc1cc(C(=S)N2CCOCC2)cc(OC)c1OC(=O)c1cc([N+](=O)[O-])cc([N+](=O)[O-])c1`, the inhibition was -2.97% (inactive).

Consider `COc1ccc(N2CCN(C(=O)CNC(=O)c3ccc(C(C)(C)C)cc3)CC2)cc1`, for which the inhibition is -1.88% (inactive). The result for `O=C(Nc1ccccc1-c1nnn(CC(=O)N2CCCc3ccccc32)n1)c1cccc(Cl)c1` reads -7.34% (inactive); that for `C/C(=N\NC(=O)Cc1ccc(Cl)cc1)c1ccccn1`, 4.4% (inactive); that for `CN1CC(c2ccccc2)C2(COc3ccccc3C2=O)C12C(=O)Nc1ccccc12` (configuration not stated), 5% (inactive). The result for `COc1ccccc1NC(=O)CC(NCCN(C)C)C(=O)O` (configuration not stated) reads 0.85% (inactive); that for `COc1ccc(NC(=O)Cn2c(-c3ccc(OC)cc3)cn(-c3ccc(C)cc3)c2=O)cc1`, 4.16% (inactive).

Consider `O=c1c2ccccc2nc2n1C(CSc1ccc(Cl)cc1)CN2` (configuration not stated), for which the inhibition is 23.7% (inactive). The result for `CC1CCC(N2CC(=O)N(Cc3ccc4c(c3)OCO4)C(c3ccc(F)cc3)C2=O)CC1` (configuration not stated) reads -19% (inactive); that for `COCc1cc(C)nc2sc(C(=O)NC3CCCCC3)c(N)c12`, -36.6% (inactive). As for `CCOC(=O)c1c(-c2ccccc2)csc1NC(=S)NC(=O)c1ccccc1`, the figure is 12% (inactive). The result for `C/C(=N\NS(=O)(=O)c1cccc([N+](=O)[O-])c1)c1cc2ccccc2o1` reads 22% (inactive); that for `CC(C)(C)NS(=O)(=O)CC12CCC(CC1=O)C2(C)C` (configuration not stated), -2.53% (inactive). `Cc1ccccc1NC(=S)Nc1cccc([N+](=O)[O-])c1`: the inhibition was 34.5% (inactive). For the compound `COC(=O)c1ccccc1NC(=O)Cc1ccccc1OC`, the inhibition is 12.5% (inactive). As for `Cc1nc(-c2ccccc2)sc1-c1nc(-c2ccccc2)ncc1S(=O)(=O)c1ccccc1`, the figure is -7.34% (inactive).

Consider `Oc1ccc2ccc3cccc[n+]3c2c1`, for which the inhibition is 61.2% (active). The result for `O=C(CCCn1c(SCC(=O)c2ccccc2)nc2ccccc2c1=O)NCC1CCCO1` (configuration not stated) reads 8.37% (inactive); that for `CCOC(=O)c1cc(C#N)c(N2CCCCC2)nc1-c1ccccc1`, 20% (inactive); that for `Cc1nn(CCOc2ccccc2)c(=O)n1-c1ccccc1F`, 8.4% (inactive).

Consider `O=C(COC(=O)c1ccccc1SCC(=O)NC1CCCCC1)NC1CCCCC1`, for which the inhibition is 45.4% (inactive).

Take `CNC(=O)/C(=C\C=C\c1ccccc1)NC(=O)c1ccc([N+](=O)[O-])cc1`: the inhibition was -9.26% (inactive). With `CC(=O)Nc1ccc(OCC(O)CN2CCN(c3ccccc3Cl)CC2)cc1` (configuration not stated), the inhibition was -14% (inactive).

For `CCCCCN1CC(O)=C(c2ccccc2)C1=N`, the inhibition is -1.22% (inactive).

The inhibition is the relative decrease from the control value, in per cent.
